Screening results from PubChem.
Hits are enriched below; roughly 9.2% of the tested compounds scored in any of these assays.
FLuc modulator: inhibits or activates purified firefly luciferase, miR-21 counter-screen; P08659; purified FLuc, Km substrates, luminescence inhibition; Potency, µM (top dose mostly 57.5 µM), without a hit: at the highest dose activity change, negative = inhibition, actives largely listed as inhibitors; 6.9% of 360,000 active; AID 588342;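 further: plate controls were vehicle for no effect and reference inhibitor for full effect; nearly all actives have a fitted effect of over 55% in size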
Target sequence (P08659 whole entry, looked up): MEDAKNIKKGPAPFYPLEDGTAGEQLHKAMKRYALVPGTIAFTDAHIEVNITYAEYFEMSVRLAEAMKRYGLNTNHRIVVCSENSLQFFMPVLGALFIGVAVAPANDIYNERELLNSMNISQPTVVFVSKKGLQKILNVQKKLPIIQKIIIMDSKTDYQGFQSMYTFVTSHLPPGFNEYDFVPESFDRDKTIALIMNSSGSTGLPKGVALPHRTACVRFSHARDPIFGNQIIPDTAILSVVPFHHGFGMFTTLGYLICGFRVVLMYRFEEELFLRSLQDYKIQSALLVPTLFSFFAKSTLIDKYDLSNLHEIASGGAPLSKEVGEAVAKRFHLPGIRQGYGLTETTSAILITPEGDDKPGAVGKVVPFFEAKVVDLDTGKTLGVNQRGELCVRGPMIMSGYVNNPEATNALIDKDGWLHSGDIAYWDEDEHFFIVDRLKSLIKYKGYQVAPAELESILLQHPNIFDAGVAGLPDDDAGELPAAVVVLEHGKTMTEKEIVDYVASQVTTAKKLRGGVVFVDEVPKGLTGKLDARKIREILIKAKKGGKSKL
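Purified P. pyralis luciferase (10nM final) with 10uM D-luciferin and 10uM ATP (Km levels) in 50mM Tris acetate pH 7.5, 10mM Mg acetate, 0.01% Tween-20, 0.05% BSA; qHTS 6-point titration, ~60 µM downward; luminescence read.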
Rab9 promoter act: activates the Rab9 promoter | Huh7 Rab9 promoter-luciferase reporter, luminescence, 24 h | Potency, µM (titrated, usually from 9.22 µM), for inactives: at the highest dose activation, negative = inhibition, actives largely listed as activators | 2.8% of 320,000 active | AID 485297; further: % of control where 0% means no effect; nearly all actives have a fitted effect of over 60% in size
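Stable Rab9-luc Huh7, 1500 cells/well, 2 h settle; cmpd in DMSO, 24 h, 37 °C/5% CO2; luciferase reagent 10 min RT; luminescence.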
SMN2 splice enh: SMN2 splice variant enhancement; HEK293 SMN2-luciferase splicing reporter, luminescence, 30-36 h; 2.8% of 210,000 active; Potency, µM (top dose mostly 46.1 µM), inactives show at the top dose activity change, positive = activation, hits mostly activators; AID 1458; further: % of control where 0% means no effect; nearly all actives have a fitted effect of over 55% in size
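HEK293 cells carry an SMN2 […]–luciferase reporter in which exon 7 inclusion puts luciferase in frame. Cells were plated 10-12 h before compound addition, then incubated 30-36 h at 37C. ONE-Glo luminescence was read; sodium butyrate at 4.5 mM final served as control.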
NPC1 promoter act: NPC1 promoter activation. Potency, µM (doses to about 9.22 µM), for the others: top-dose activation, hits mostly activators. 2.4% of 320,000 active. Huh7 NPC1 promoter luciferase reporter, 24 h; further: % of control where 0% means no effect; nearly all actives have a fitted effect of over 60% in size
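Quantitative HTS used a cell-based reporter: Huh7 cells stably bearing the NPC1 promoter upstream of luciferase were treated with compounds for 24 h, and promoter activation was read as luminescence.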
ELG1 repair inh: inhibitors of ELG1-dependent DNA repair in HEK293T cells | HEK293T ELG1-luciferase reporter, luminescence, 16 h; DNA damage induced by 5-fluorouridine | Potency, µM (doses to about 46.1 µM), for the others: at the highest dose activity change, negative = inhibition, actives largely listed as inhibitors | 2.3% of 330,000 active | AID 504467; further: on the % scale 0 is the no-effect control and ±100 the full control effect; nearly all actives have a fitted effect of over 55% in size
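Step one: seed 2,000 cells per well. Step two: pin-transfer compound or DMSO alongside 5-fluorouridine. Step three: incubate 16 hr, 37 °C, 5% CO2. Step four: add ONE-Glo, wait 30 min, read luminescence.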
ELG1 genotoxic: induces genotoxicity in HEK293T cells with luciferase-tagged ELG1; 1.3% of 330,000 active; AID 504466; Potency, µM (highest dose often 46 µM), without a hit: at the highest dose activity change, positive = activation, usual class: activators; HEK293T ELG1-luciferase reporter, luminescence, 16 h; further: % of control where 0% means no effect; nearly all actives have a fitted effect of over 60% in size
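Screening used a luciferase reporter fused to human ELG1 in HEK293T cells. Luminescence was read on a CCD plate imager after 16 hr exposure and 30 min ONE-Glo incubation.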
* hit, by the source's call; u = inconclusive; x = no result shown. The call rests on the fitted dose curve; in most records, active means well fitted curve in the direction sought with a large enough effect; inconclusive means small, poorly fitted or top-dose-only effect, or another doubt; inactive means no such curve, though single readings can be large; an effect the other way counts as inactive or inconclusive. Potency means the concentration at half of the fitted maximal effect.

SMILES	FLuc modulator	Rab9 promoter act	SMN2 splice enh	NPC1 promoter act	ELG1 repair inh	ELG1 genotoxic
CCOc1ccc(-n2c(=O)c3c(C)c(C)sc3n(CC(=O)NCCc3ccccc3)c2=O)cc1	-2%	x	4%	x	x	x
O=C(N/N=C/c1ccccc1O)c1cccc2ccccc12	u	-39%	x	-34%	-16%	24%
Cc1nc(N2CCOCC2)c2c(C(=O)N3CCN(c4cccc(C)c4C)CC3)c(C)oc2n1	0%	x	x	x	x	x
O=C(CSc1nnc(NC(=O)c2ccccc2)s1)NCC1CCCO1 (stereo unspecified)	4.3µM*	2.8µM*	x	3.5µM*	u	u
CCN(CC)S(=O)(=O)c1ccc2c(c1)N(CC(=O)Nc1cccc(C(C)=O)c1)C(=O)CO2	0%	x	-4%	x	x	x
O=C1Nc2cccnc2Sc2ccccc21	5%	-7%	-5%	-3%	1%	-2%
C=CCNC(=O)c1cc(-c2cccs2)on1	13µM*	x	x	x	x	x
Cc1cc(N)n2ncc(-c3ccc(Cl)cc3)c2n1	13µM*	3.2µM*	21%	2.8µM*	u	u
COc1cc(C)ccc1S(=O)(=O)NC1CC(C)(C)NC(C)(C)C1	-1%	0%	x	-4%	12%	-1%
Cc1ccc(CNC(=O)Nc2ccccc2)n1C	19µM*	26%	x	17%	u	8%
CCOC(=O)Cn1cc(/C=N/NC(=O)c2cc3ccccc3o2)c2ccccc21	13µM*	-3%	x	4%	u	0%
COc1ccc(/C=C/C(=O)Nc2cccc(S(=O)(=O)NC3=NCCCCC3)c2)c(OC)c1	6µM*	2%	x	4%	u	-7%
O=C1N[C@@H](Cc2ccccc2)COC(=O)[C@@H](Cc2ccc(F)cc2)CC/C=C/C[C@@H]1CC(=O)N(CCO)Cc1ccccc1	x	x	x	x	u	-5%
Cc1csc(NC(=O)CSc2nnc(-c3ccccc3)o2)n1	-4%	2µM*	11µM*	3.2µM*	u	5µM*
CCCCOC(=O)c1ccc(NC(=O)c2cc(Cl)c(Cl)cc2C(=O)O)cc1	21µM*	-7%	x	0%	5%	4%
NC(=O)c1ccsc1NC(=O)COC(=O)c1ccccc1F	11µM*	0%	x	1%	16%	5%
COc1cccc(CNC(=O)c2ccc3nc(CCc4ccccc4)oc3c2)c1OC	-16%	x	x	x	x	x
Cc1cccc(N(C)S(=O)(=O)c2c(C)noc2C)c1	1%	1%	x	1%	-5%	-6%
Cc1ccc(-c2nc(-c3ccccn3)no2)cc1Cl	0.13µM*	0.32µM*	x	0.35µM*	u	u
Cc1ccc(-n2c(O)c(/C=N/NC(=O)C3COc4ccccc4O3)c3ccccc3c2=O)cc1 (stereo unspecified)	-1%	-2%	-22%	-1%	-17%	-7%
CCOc1cc(C(=O)N=c2sccn2C)ccc1OC(F)F	-18%	u	x	11%	0%	0%
CCCNC(=O)c1ccc2c(c1)N=C(C)c1c(C)ccc(C)c1S2	u	x	4µM*	x	x	x
O=C(O)c1ccc(C(=O)O)c(C(=O)c2ccc(NC(=O)c3ccccc3)cc2)c1	19µM*	-1%	x	-5%	9%	-2%
CCOC(=O)c1cc(-c2ccc3c(c2)OCCO3)n[nH]1	2.4µM*	1.6µM*	x	3.2µM*	u	u
Nc1ccc(C(=O)OCCCc2nc3cc4ccccc4cc3[nH]2)cc1	15µM*	19%	x	1%	u	-1%
SMILES	FLuc modulator	Rab9 promoter act	SMN2 splice enh	NPC1 promoter act	ELG1 repair inh	ELG1 genotoxic
COc1cc2c(cc1OC)C1=NC(=O)CN1C(SCc1ccccc1C)=N2	-2%	-7%	-12%	-4%	10µM*	-2%
Oc1ccc(/C=N/Nc2ccc3ccccc3c2)c(O)c1	19µM*	1%	7%	9%	u	19%
CCOC(=O)c1c[nH]c2ccc3ccccc3c2c1=O	u	0%	x	-1%	-5%	-4%
Cn1c(SCC(=O)NCC2CCCO2)ncc(C(=O)Nc2ccccc2)c1=O (stereo unspecified)	u	2%	x	0%	u	u
CC/C(C)=N/Nc1nc(-c2cc3cccc(OC)c3oc2=O)cs1	8.5µM*	1.8µM*	x	2.2µM*	u	u
CC(=O)N1c2ccc(S(=O)(=O)NCCC(=O)NC3CCCCCC3)cc2CC1C (stereo unspecified)	1%	-8%	x	-3%	-7%	-1%
Cc1ccc(N2CN=C(c3ccccc3)NC2=S)cc1	9.5µM*	u	27%	u	u	15µM*
Cc1ccc(S(=O)(=O)N(C)C)cc1NC(=O)COC(=O)c1c(-c2ccccc2)noc1C	3%	0%	x	-2%	-23%	-8%
CC(=NNC(=O)c1ccc(NS(=O)(=O)c2cccs2)cc1)c1ccc(OCC(N)=O)cc1	x	x	x	x	0%	2%
Cc1nc(CN(C)C(=O)c2cc(COc3ccc4ncccc4c3)on2)cs1	-3%	-43%	-51%	-32%	u	1%
Cc1cc(C)c(S(=O)(=O)NCC(c2cccs2)S(=O)(=O)c2ccccc2)c(C)c1 (stereo unspecified)	4%	x	x	x	x	x
COc1ccc(/C=C/C(=O)NNC(=O)C(C)Oc2ccccc2F)cc1OC (stereo unspecified)	x	x	x	x	-3%	1%
Cc1ccc(-c2nc(-c3ccccn3)no2)cc1[N+](=O)[O-]	1.5µM*	0.32µM*	x	0.32µM*	u	2.1µM*
